Screens deposited in PubChem BioAssay by Buhrlage Lab, Dana-Farber Cancer Institute and Novartis Institutes for BioMedical Research (Cambridge, Mass).
OTUD3 block – blocks human OTUD3 ubiquitin-rhodamine cleavage. Q5T2D3. purified OTUD3, Ub-rhodamine fluorescence, 2 h. inhibition, % at 25 µM. hit rate 0.7% among 47,000
Target sequence (Q5T2D3 whole entry, looked up): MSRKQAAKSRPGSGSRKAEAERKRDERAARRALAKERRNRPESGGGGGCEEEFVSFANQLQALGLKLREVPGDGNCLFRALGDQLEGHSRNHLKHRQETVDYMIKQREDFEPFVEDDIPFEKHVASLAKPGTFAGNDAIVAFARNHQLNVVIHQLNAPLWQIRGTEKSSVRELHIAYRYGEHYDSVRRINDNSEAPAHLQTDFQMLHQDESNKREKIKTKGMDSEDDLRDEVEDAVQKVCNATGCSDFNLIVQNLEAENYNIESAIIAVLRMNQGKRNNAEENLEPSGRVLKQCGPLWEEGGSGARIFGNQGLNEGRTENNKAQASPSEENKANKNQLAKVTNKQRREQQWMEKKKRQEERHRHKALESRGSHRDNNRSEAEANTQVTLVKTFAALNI
USP28 block – blocks human USP28 ubiquitin-rhodamine cleavage. purified USP28, Ub-rhodamine cleavage fluorescence, 30 min. inhibition, % at 25 µM. AID 1645857. hit rate 3% among 47,000
USP17 inh – human USP17-like deubiquitinase inhibition | A8MUK1 | purified USP17, Ub-rhodamine cleavage fluorescence, 3 h | inhibition, % at 50 µM | hit rate 6.5% among 47,000 | AID 1645855
USP30 block – inhibitors of human USP30 deubiquitinase; Q70CQ3; hit rate 5.3% among 47,000; purified USP30, Ub-rhodamine cleavage fluorescence; AID 1645860; inhibition, % at 25 µM
USP8 inh – inhibitors of human USP8 deubiquitinase; P40818; purified USP8, Ub-rhodamine cleavage fluorescence, 30 min; AID 1645853; inhibition, % at 20 µM; hit rate 4.2% among 47,000
* hit, by the source's call; i = inactive; . = not tested or not shown. Most compounds without a hit are left out; they make up all but 13% or so of the library. Rule as the data show it: active = inhibition above about 30%; inactive = the rest.

SMILES | OTUD3 block | USP28 block | USP17 inh | USP30 block | USP8 inh
CCCCNC(=O)c1ccc(Nc2cc(C)nc3nc(-c4cccnc4)nn23)cc1 | 13 | 19 | 0 | 47* | -1
COc1ccc(C(=O)NCC(=O)Nc2nc3ccccc3[nH]2)cc1 | 0 | -4 | 22 | 12 | -2
CC(C)CC(=O)c1c2c(c3oc(=O)cc(-c4ccccc4)c3c1O)CC(C(C)(C)O)O2 (configuration not stated) | 12 | 8 | 6 | 20 | 8
Cc1ccc(NC(=O)C2CCN(c3nc4nc[nH]c(=O)c4s3)CC2)cc1F | -26 | -51 | -89 | -119 | 39*
c1ccc(CCNc2nc3ccccc3s2)cc1 | -14 | 35* | -9 | -9 | -4
CCN1CC2(CC1=O)CN(C(=O)NC(C)C)CCN(S(=O)(=O)Cc1ccccc1)C2 (configuration not stated) | 22 | 15 | 0 | 27 | -35
O=C(CCCCn1c(=O)c2ccccc2n(CC(=O)Nc2ccc(F)c(Cl)c2)c1=O)NCc1ccco1 | 26 | 22 | 70* | -6 | 59*
COc1ccc(CNC(=O)c2ccc(N3C(=O)[C@@H]4Cc5ccccc5CN4C3=O)cc2)cc1 | 0 | -16 | -13 | -7 | -17
CCOC(=O)C1CCN(C(=O)c2ccc3c(c2)NC(=O)C(CS(=O)(=O)Cc2ccccc2Cl)N3)CC1 (configuration not stated) | -36 | -48 | 0 | -231 | 49*
COC(=O)c1ccc2c(=O)n(CCCCCC(=O)N3CCN(c4ccccn4)CC3)c(=O)[nH]c2c1 | -1 | -1 | -4 | 5 | -15
CCN(CC)C(=O)CN1CCCC(c2ncncc2-c2cc(C)no2)C1 (configuration not stated) | 30* | 6 | 11 | 23 | 3
CC(=O)N1CCCC(c2nc(C)cc(-c3cc(F)ccc3C(=O)O)n2)C1 (configuration not stated) | 8 | 7 | 7 | 64* | 11
Cn1ncc2c(N3CCOCC3)nc(C(=O)NCc3ccc(Cl)cc3)nc21 | 7 | 15 | 5 | 19 | 18
Cc1ccc(NC(=O)N2CCN(C3=CC4=NC(C)CN4C=N3)CC2)c(C)c1 (configuration not stated) | 7 | 15 | 17 | 34* | 3
O=C(Cn1cnc2cc([N+](=O)[O-])ccc2c1=O)c1c[nH]c2ccccc12 | -11 | 13 | 20 | -72 | -204
COc1ccc(CCN2COc3c(cc(Cl)c4cccnc34)C2)cc1OC | 10 | 30 | 93* | 49* | 97*
Cc1ccc(-c2nc(CNC(=O)Cc3ccccc3)cs2)cc1 | 2 | 5 | 8 | 16 | -20
CCc1ccc(NC(=O)CSc2nnnn2-c2cccnc2)cc1 | 13 | 31* | -5 | 12 | 14
CC(OC(=O)c1ccccc1Sc1ccccc1C#N)C(=O)Nc1cccc([N+](=O)[O-])c1 (configuration not stated) | 13 | 27 | 26 | 36* | 4
NC(=O)C1Cn2ccnc2C2(CCN(C(=O)NCCc3ccc(F)cc3)CC2)O1 (configuration not stated) | 11 | 1 | 0 | 14 | 6
COc1ccc(Nc2cc(C(=O)NCCCN3CCN(c4ccc(F)cc4)CC3)c3ccccc3n2)cc1 | -10 | -10 | -14 | -7 | -5
Cc1ccc(S(=O)(=O)NC2=NCc3ccccc3N2)cc1 | 7 | 2 | 0 | 2 | 10
Cc1ccc2oc(=O)c(S(=O)(=O)N3CCCCC3)cc2c1 | 13 | 9 | 61* | 25 | 21
CCc1noc(-c2c(S(=O)(=O)NCc3ccccc3)c(C)n(C)c2C)n1 | 10 | 6 | 3 | 9 | 15
CCCCCCCCCCCC1=C(O)C(=O)C=C(O)C1=O | 94* | 98* | 100* | 97* | 60*
SMILES | OTUD3 block | USP28 block | USP17 inh | USP30 block | USP8 inh
COCCn1ccc2nc(C)c(C(=O)Nc3ccc(C)c(C)c3)cc2c1=O | -11 | -5 | -13 | -19 | -7
CCOc1ccccc1NC(=O)Cn1nnc(C(=O)Nc2cc(C)cc(C)c2)c1N | 1 | -1 | . | 23 | 16
COc1cccc(C(=O)N2CCN(c3ncnc4c3nnn4Cc3ccccc3)CC2)c1 | 20 | 33* | 19 | 35* | 12
COc1ccc(C(=O)c2c[nH]cc2-c2ccc(C)cc2)cc1OC | 1 | -3 | 31* | 13 | -3
Cc1ccc(C)c(NC(=O)CCc2c(C)nn(-c3cc(N4CCOCC4)ncn3)c2C)c1 | 8 | 6 | 20 | 34* | 1
COc1cc(C)cc2c1C(=O)c1c(cc(O)c(Cl)c1O)C2=O | 76* | 80* | 74* | 7 | -18
O=C(c1ccco1)C1C2C(=O)N(c3ccc(Br)cc3)C(=O)C2C2c3ccccc3C=CN12 (configuration not stated) | -11 | -13 | 2 | -298 | 46*
Cc1nc(Nc2ncccn2)cc(C2CCCN2Cc2cnn(C)c2)n1 (configuration not stated) | 6 | -8 | 5 | -16 | -4
O=C(Nc1ccc2c(c1)OCO2)c1ccccc1-n1cnnn1 | -9 | -11 | -9 | -21 | -7
Cc1ccc(COc2cc(C(=O)NCC3CCCO3)c3ccccc3n2)cc1 (configuration not stated) | 4 | 3 | 5 | 46* | -14
Cc1cccc(Nc2cc(C3CCCN3C(=O)c3cccnn3)ccn2)n1 (configuration not stated) | -7 | -19 | -1 | -28 | 19
Cc1nn(-c2nc3ccccc3[nH]2)c2c1C(c1ccsc1)CC(=O)N2 (configuration not stated) | 3 | -3 | 45* | 14 | 11
Cc1ccccc1NC(=O)COc1ccccc1-c1noc(COc2ccccc2F)n1 | -27 | -14 | -14 | -65 | 4
O=C(c1ccccc1)C1CCN(S(=O)(=O)c2ccc(Cl)cc2)CC1 | 7 | 14 | 12 | 31* | 0
CC1=C(c2ccccc2)S(=O)(=O)N(CC(=O)Nc2cccc(Cl)c2)C1=O | 26 | 26 | 30* | 35* | 16
COc1cccc(-c2nc3cnccn3c2NCc2ccc3c(c2)OCO3)c1OC | -199 | -239 | -167 | i | -232
COc1ccc(C)cc1S(=O)(=O)NNc1nc(C)cc(C)n1 | 0 | 8 | 34* | 7 | 76*
NS(=O)(=O)c1ccc(CNC(=O)CCc2ccc(-c3ccccc3)o2)cc1 | -15 | -3 | -8 | -18 | -14
COc1ccc(Nc2nc3c(S(=O)(=O)c4ccc(C(C)C)cc4)nnn3c3ccccc23)cc1 | 6 | 10 | 24 | 32* | 5
O=C(Nc1ccc(F)c(Cl)c1)C1CCN(C(=O)c2cc(-c3ccncc3)n[nH]2)CC1 | 7 | 16 | 16 | 15 | 12
COc1ccccc1-c1nnc2sc(COc3cccc(C)c3)nn12 | 18 | 25 | 17 | 42* | 2
COc1ccc(CCn2nnnc2C(c2ccccc2)N2CCN(c3ccccc3)CC2)cc1OC (configuration not stated) | -2 | -23 | -32 | -17 | -143
CC1Oc2ccccc2C(=O)N(CC(=O)c2ccc3c(c2)OCCO3)C1=O (configuration not stated) | 13 | 31* | 13 | 23 | 14
COc1cc(OC)c(NC(=O)Cn2c(=O)n(Cc3ccccc3Cl)c(=O)c3cc(OC)c(OC)cc32)cc1Cl | 24 | 36* | 29 | 60* | 26
CCC(=O)Nc1cccnc1-c1ccc(C(=O)NCc2ccc(F)cc2)cc1 | -3 | -4 | -9 | -10 | -9
CN1CCN(c2nc(N3CCCC3)c3cnn(C)c3n2)CC1 | 9 | 7 | 9 | 20 | 16
COc1cccc(C(=O)Nc2ccc(-n3cnnn3)cc2)c1 | 8 | 17 | 32* | 51* | 4
C[C@@H]1Cc2cc(O)cc(O)c2C(=O)O[C@H](C)CC(=O)OC[C@@H](O)CC(=O)O[C@H](C)Cc2cc(O)cc(O)c2C(=O)O[C@H](C)CC(=O)O1 | 0 | -4 | -10 | -14 | 4
O=C(NCc1ccc2c(c1)OCO2)c1cc([N+](=O)[O-])ccc1N1CCCCC1 | 24 | 23 | 6 | 33* | -68
